Data published in PubChem BioAssay (NCI).
About 83,000 compounds went through this panel and 20% of them were active in at least one assay; those are over-represented in the sample as a whole.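 Percent growth is the endpoint: 0 to 100 indicates growth inhibition (40 means 60% inhibition), 0 means no net growth, and negative values indicate cell death.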 Unmarked numbers belong to inactive results. Activity calls are given as the source filed them. How the source made its calls: active means growth percent below 10; inactive means the rest.

What was measured:
Experiment in all cases: NCI-60 one-dose screen, 48 h (100 = growth as untreated, 0 = no growth, -100 = all killed)
NCI-H322M lung = details: 10 µM unless noted
HOP-62 NSCLC = details: 10 µM unless noted
NCI-H522 lung = details: 10 µM unless noted
COLO 205 colon = details: 10 µM
SNB-75 CNS = details: 10 µM unless noted
U251 CNS = details: 10 µM unless noted
SK-MEL-2 melanoma = details: 10 µM unless noted
ACHN renal = details: 10 µM unless noted
OVCAR-5 ovarian = details: 10 µM unless noted
OVCAR-4 ovarian = details: 10 µM unless noted
SK-OV-3 ovarian = details: 10 µM unless noted
IGROV1 ovarian = details: 10 µM
K-562 leukemia = details: 10 µM unless noted
EKVX NSCLC = details: 10 µM unless noted
SR leukemia = details: 10 µM
HOP-92 NSCLC = details: 10 µM unless noted
A549/ATCC NSCLC = details: 10 µM unless noted
NCI/ADR-RES ovarian = details: 10 µM unless noted

| SMILES | growth (NCI-H322M lung) | growth (HOP-62 NSCLC) | growth (NCI-H522 lung) | growth (COLO 205 colon) [%] | growth (SNB-75 CNS) [%] | growth (U251 CNS) [%] | growth (SK-MEL-2 melanoma) | growth (ACHN renal) | growth (OVCAR-5 ovarian) | growth (OVCAR-4 ovarian) | growth (SK-OV-3 ovarian) | growth (IGROV1 ovarian) | growth (K-562 leukemia) [%] | growth (EKVX NSCLC) | growth (SR leukemia) | growth (HOP-92 NSCLC) [%] | growth (A549/ATCC NSCLC) | growth (NCI/ADR-RES ovarian) |
| --- | --- | --- | --- | --- | --- | --- | --- | --- | --- | --- | --- | --- | --- | --- | --- | --- | --- | --- |
| CC1COC(=O)C1 (stereo not given) | 100% | 99.6% | 99.4% | 102 | 81.9 | 102 | 99.3% | 108% | 102% | 109% | 96.1% | 103% | – | – | – | – | – | – |
| Cc1ccc(C(=O)C2CN(C)CCC2(O)c2ccc(C)cc2)cc1 (stereo not given) | 113% | – | 111% | 131 | 96 | 104 | 124% | – | 122% | 106% | 122% | 124% | 123 | 111% | 101% | – | – | – |
| CNC(=O)O/N=C(/C)c1ccc(Cl)cc1 | – | 99.4% | 96.5% | 107 | 87.4 | – | 97.2% | 129% | 111% | – | 96.8% | 101% | 92.9 | – | 90% | 86.4 | 99.3% | 109% |
| CNc1ccc(C(=O)CC(O)CCC(C)C2OC(=O)CC(O)CC(=O)CC(O)CC(O)CC(O)CC(O)CC3(O)CC(O)C(C(=O)OC)C(CC(O[C@@H]4O[C@H](C)[C@@H](O)[C@H](N)[C@@H]4O)/C=C/C=C/C=C/C=C/C=C/C=C/C=C/C2C)O3)cc1 (stereo not given in full) | 1.05% (active) | -25.9% (active) | -13.2% (active) | – | 42.6 | 23.8 | -8.57% (active) | -79.5% (active) | -9.42% (active) | -10.5% (active) | 2.49% (active) | 3.21% (active) | 34.5 | -9.97% (active) | -11.5% (active) | – | -65% (active) | -35.9% (active) |
| CO[C@@H]([CH2][Hg][S]C#N)[C@@H]([CH2][Hg][S]C#N)OC | – | 99.8% | 48.1% | 66.2 | 84.5 | – | 106% | – | 107% | 95.4% | 119% | 63.9% | 46.5 | 112% | 66.5% | 76.2 | 102% | 93.7% |
| C/C(=N/OC(=O)N(C)C)c1cc(Cl)ccc1Cl | – | 95.6% | 83.5% | – | 82.1 | – | 95.7% | 100% | 104% | – | 98.3% | – | 104 | – | 90.7% | 107 | 101% | 99.4% |
| O=C(O)CC(Br)C(=O)CBr (stereo not given) | 100% | 105% | – | 109 | 93.5 | 99.2 | – | 99% | 106% | – | 106% | 109% | 105 | – | 113% | – | 99.9% | 111% |
| CC(C)CCC[C@@H](C)[C@H]1CC[C@H]2[C@@H]3CC=C4C[C@@H](OC(=O)Cc5ccc(N(CCCl)CCCl)cc5)CC[C@]4(C)[C@H]3CC[C@]12C | 214% | – | 124% | 117 | 103 | 109 | 94.6% | 100% | 98.2% | 114% | 114% | – | 90.4 | 106% | – | – | 112% | 102% |
| O=C(NCCNC(=O)c1ccc([As](O)O)cc1)c1ccc([As](O)O)cc1 | 102% | – | 103% | 100 | 87.5 | 103 | 103% | 106% | 114% | 105% | – | – | 116 | 103% | 101% | – | 109% | – |
| CCC(C)/C=C(C)/C=C/C(=O)c1c(O)c(-c2ccc(O)cc2)c[nH]c1=O (stereo not given) | 59.3% | – | 34.1% | 105 | 51.5 | 40.9 | 89.1% | 50.5% | – | – | 74.3% | 40.7% | 39.2 | 58% | – | – | 63.1% | 33.5% |
| COP(=S)(OC)Oc1ccc(SC)c(C)c1 | 108% | 95.4% | 94.8% | 101 | – | 100 | 103% | 101% | – | – | 100% | 99.7% | 99.6 | 106% | – | – | – | 100% |
| C=CC(O)CN1CC1CC (stereo not given) | 106% | – | – | 114 | – | 93.8 | – | 102% | 104% | – | 107% | 108% | 101 | 102% | 89.9% | 93.6 | 92.8% | – |
| CCOCC1(CCc2ccccc2)C(=O)NC(=S)NC1=O | 114% | – | – | 109 | 100 | 101 | 103% | 108% | 107% | 120% | – | 107% | 105 | 116% | 92.7% | 101 | 97.8% | 105% |
| CC(/C=N/N=C(N)N)=N/N=C(N)N | 34.9% | 81.1% | 117% | 81.7 | 71.5 | 89.6 | 14.8% | 94.5% | 84.4% | 91.9% | 97.2% | – | 82.1 | 92.9% | 78.4% | – | 106% | 74.3% |
| Cc1ccccc1O | 114% | 95.4% | 99% | 105 | – | 105 | 109% | 103% | – | 101% | 97.5% | 102% | 119 | 111% | 128% | – | 100% | 100% |
| COc1ccc(/C=C(/C(=O)N2CCCC2)c2cc(OC)c(OC)c(OC)c2)cc1N | 48.1% | – | 3.14% (active) | – | – | 31 | 42.6% | 45.2% | 54.5% | – | 28.7% | 51.4% | 16.1 | 52.8% | 19.5% | 46.1 | 41.1% | 68.2% |
| CC(=O)C1CCC2C3CC=C4CC(OC(=O)Cc5ccc(N(CCCl)CCCl)cc5)CCC4(C)C3CCC12C (stereo not given) | 119% | 112% | 80% | – | 93.7 | 106 | 106% | 100% | 107% | 99.4% | 112% | 97.3% | – | 83.1% | 52.7% | – | 131% | 96.2% |
| C[C@]12CCC(=O)CC1CC[C@@H]1C2CC[C@@]2(C)C1CC[C@@H]2OC(=O)CC[Se][Se]CCC(=O)O[C@H]1CCC2[C@@H]3CCC4CC(=O)CC[C@]4(C)C3CC[C@@]21C (stereo not given in full) | 84.1% | 82.4% | 88.3% | – | 109 | 81.3 | 98.4% | 100% | 102% | – | 160% | 97.3% | – | 31.9% | – | – | 101% | 92.9% |
| ClCCN(CCCl)c1nc(Cl)c(C2CC(c3ccccc3)=NN2c2ccccc2)s1 (stereo not given) | 86.9% | 79.5% | 75.1% | – | 78.9 | 86.1 | – | 89.6% | 99.5% | – | 82.9% | 107% | 68.3 | 89.5% | 88.4% | – | 88.9% | 103% |
| NC(=O)SCC(=O)Nc1ccc([As](=O)(O)O)cc1 | – | 136% | -9.01% (active) | 75.6 | 96.6 | 44.4 | 73.3% | 100% | 125% | 99.8% | – | 65.5% | 75.5 | 111% | – | – | 85.9% | 86.4% |
| Oc1ccccc1OB(Oc1ccccc1O)N(CCCl)CCCl | – | 104% | -6.22% (active) | – | 92.8 | – | 104% | – | 102% | 96.8% | 112% | 52.4% | 96.2 | – | 36.5% | – | 67% | 85% |
| O=C(O)CNC(=O)c1ccccc1 | – | 93.4% | – | – | – | – | – | 102% | – | 105% | 104% | 105% | – | – | – | 92.4 | 101% | 101% |
